Compound activity from PubChem.
ALOX12 inh: inhibitors of human 12S-lipoxygenase ALOX12; P18054; actives 1.1% (n = 580,000); purified 12hLO, xylenol orange hydroperoxide absorbance; Potency, µM (series often up to 108 µM), most hits filed as inhibitors
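Hydroperoxide product was detected by ferrous iron/xylenol orange as the 573 to 405 nm absorbance ratio. Arachidonic acid at 40 uM (final) was turned over for 30 min at room temperature by 150 nM human 12hLO, pH 7.0 Hepes buffer, after 15 min compound preincubation.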
Anesthetic bind: candidate novel general anesthetic via apoferritin binding. P02791. apoferritin/1-aminoanthracene competitive binding, fluorescence. Potency, µM (titrated, usually from 77.5 µM), usual class: inhibitors. actives 0.074% (n = 350,000); also: nearly all actives have a fitted effect of over 20% in size
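Horse-spleen apoferritin (10 uM) in 50% saturated 1-aminoanthracene in PBS was incubated 10 min at room temperature with compound. Fluorescence (ex 380, em 535 nm) was normalized to free and bound 1-AMA, with concentration-response fitted by a four-parameter Hill equation.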
TrxR1 substrate: rat thioredoxin reductase 1 substrate activity; O89049; purified TrxR1 substrate turnover, NADPH consumption readout; Potency, µM (doses to about 114 µM); actives 0.01% (n = 390,000); also: nearly all actives have a fitted effect of over 50% in size
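Rat TrxR1, dispensed at 90 nM, was prereduced with 400 uM NADPH (final) for 5 min at ~22 deg C, then incubated with compound 15 min before 400 uM selenite. A first-read NADPH fluorescence drop versus no-compound background flagged substrates.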
rTrxR1 inhibitor: rat TrxR1 inhibition; O89049; Potency, µM (titrated, usually from 114 µM), hits mostly inhibitors; recombinant rTrxR1, NADPH fluorescence consumption, selenite substrate; actives 1% (n = 390,000); also: nearly all actives have a fitted effect of over 65% in size
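Rat TrxR1 (90 nM in the dispensed reagent) was pre-reduced with 400 uM NADPH for 5 min at room temperature, then incubated with compound for 15 min. After 400 uM selenite was added, NADPH fluorescence (Ex 340/Em 450 nm) was followed for 8 min.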
IDH1 R132H inh: blocks human mutant IDH1 R132H enzyme. O75874. IDH1-R132H enzyme, NADPH consumption, diaphorase/resazurin fluorescence. Potency, µM (doses to about 76.6 µM), hits mostly inhibitors. actives 0.093% (n = 390,000). AID 602179; also: nearly all actives have a fitted effect of over 65% in size
Target sequence (O75874 whole entry R132H, stated change not applied): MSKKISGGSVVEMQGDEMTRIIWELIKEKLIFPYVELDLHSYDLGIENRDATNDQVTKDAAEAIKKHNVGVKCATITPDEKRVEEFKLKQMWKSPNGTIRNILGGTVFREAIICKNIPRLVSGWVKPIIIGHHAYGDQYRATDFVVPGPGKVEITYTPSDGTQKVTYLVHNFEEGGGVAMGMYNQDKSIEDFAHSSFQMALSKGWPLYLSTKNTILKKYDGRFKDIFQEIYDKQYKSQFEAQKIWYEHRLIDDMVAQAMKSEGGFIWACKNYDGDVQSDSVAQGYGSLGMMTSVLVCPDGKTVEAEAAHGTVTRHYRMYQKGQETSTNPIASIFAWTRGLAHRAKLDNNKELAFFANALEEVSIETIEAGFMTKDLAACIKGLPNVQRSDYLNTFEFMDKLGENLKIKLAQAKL
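IDH1-R132H (0.5 ug/mL dispensed) in pH 7.5 Tris buffer was preincubated 30 min with compound, then given a substrate mix of 0.016 mM NADPH and 2 mM alpha-KG for 80 min at room temperature; remaining NADPH was read by diaphorase/resazurin fluorescence.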
Glioma ERSR ind: induces the endoplasmic reticulum stress response in human glioma cells; AID 602332; U87-MG GRP78 promoter luciferase reporter, 16 h; Potency, µM, hits mostly activators; actives 0.02% (n = 420,000); also: series mostly up to about 76 µM; nearly all actives have a fitted effect of over 35% in size
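ERSR induction read as luciferase luminescence (Bright-Glo, 10 min at room temperature) in stably transfected human U87-MG glioma cells exposed to compounds for 16 h, using GRP78 as sensor.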
Numbers stand for hits; 0 = inactive; ? = inconclusive; - = no result given; ! = not confirmed by another sample; [ ] = dose if it differs, or a comment. Hits are enriched below; roughly 1.7% of the tested compounds scored in any of these assays. Calls follow the shape of the dose curve; as a rule, active = well fitted curve in the direction sought with a large enough effect; inconclusive = small, poorly fitted or top-dose-only effect, or another doubt; inactive = no such curve, though single readings can be large; an effect the other way counts as inactive or inconclusive.

SMILES	ALOX12 inh	Anesthetic bind	TrxR1 substrate	rTrxR1 inhibitor	IDH1 R132H inh	Glioma ERSR ind
O=C1c2ccccc2C(=O)N1c1cccc(-c2csc(Nc3ccc4c(c3)OCO4)n2)c1	-	0	-	-	-	-
O=[N+]([O-])c1cc([N+](=O)[O-])c2nonc2c1Nc1ccc(O)cc1	0	0	0	28µM	0	0
O[C@@](CCN1CCCC1)(c1ccccc1)C1CCCCC1	-	0	-	-	-	0
O=S(=O)(C/C(=C/CO)S(=O)(=O)c1ccccc1)c1ccccc1	0	0	0	2.2µM	0	?
CC(=O)c1ccccc1NCC(=O)Nc1ccc(C#N)cc1	0	-	-	-	-	-
NC(=O)c1c(N)sc2c1CCCC2	0	0	0	50µM	0	0
O=C(NC(=S)NNS(=O)(=O)c1ccccc1)c1cccnc1	0	0	0	25.1µM	0	0
CCc1ccc(C(C)NC(=O)c2cc(C)oc2C)cc1 (centres undefined)	?	0	0	20µM	0	0
COc1ccc2c(c1)CSC(c1ccccc1)C2=O (centres undefined)	35µM	-	-	-	0	0
O=C1c2cc(N3CCOCC3)nc(-c3cccnc3)c2CN1c1ccccc1	0	-	-	-	-	-
CC1CC(C)CN(c2cc(N(C)CCO)c([N+](=O)[O-])c3nonc23)C1 (centres undefined)	0	?	0	0	0	0
O=C(NC(=S)Nc1ccc(Cl)c(C(=O)O)c1)c1cccc(COc2ccccc2)c1	11.2µM	?	0	70.8µM	0	0
S=C(NCc1ccco1)N/N=C/c1ccc(Cl)cc1	44.7µM	0	0	0	0	0
CCN(Cc1cccc(C)c1)C(=O)c1csc(S(N)(=O)=O)c1	0	-	-	-	-	-
O=C(CCC1CCN(Cc2ccc(OCCO)cc2)CC1)Nc1ccccc1Cl	0	-	-	-	-	-
Cc1ccc(C2=C(O)C(=O)C(c3ccc(C)cc3)=C(O)C2=O)cc1	1.1µM	-	0[11.4 µM]	0[11.4 µM]	0	0
O=C(Cc1cccc(F)c1)NCCn1cccc1-c1nc(-c2ccc3c(c2)OCO3)no1	0	-	-	-	-	-
O=C(NCc1ccc2c(c1)OCO2)c1ccc(N2C(=O)C3CCCCC3C2=O)cc1 (centres undefined)	-	8.91µM	0	0	0	0
Cc1ccc(OC2(C(=O)N3CCCC3c3nccs3)CCNCC2)cc1 (centres undefined)	18µM	-	-	-	-	-
CCc1c(C)sc(NC(=S)Nc2cccnc2)c1C(=O)OC	0	?	0	0	0	0
CC1=C(C(=O)OC(C)(C)C)C(c2ccccc2Cl)NC(=O)N1 (centres undefined)	0	-	-	-	-	-
N#C/C(=C\c1ccc(Cl)cc1Cl)c1nc(-c2cccc(Cl)c2)cs1	0	0	0	0	0	0
CC(=O)OCCCNc1cc(SCc2ccco2)c2nonc2c1[N+](=O)[O-]	?	0	0	2.51µM	0	0
COc1ccc2nc(/C=C/c3cccc(O)c3)sc2c1	6.3µM	-	-	-	-	-
CN=c1scc(-c2ccc(F)cc2)n1/N=C/c1ccc(O)c(O)c1	44.7µM	0	0	0	0	0
SMILES	ALOX12 inh	Anesthetic bind	TrxR1 substrate	rTrxR1 inhibitor	IDH1 R132H inh	Glioma ERSR ind
CN(C)CCCC(=O)c1ccc2c(c1)OCO2	0	0	0	0	0	0
CNC(=O)/C=C/c1cccc(F)c1	0	-	-	-	-	-
CC(=O)OCC1=C(C(=O)OC(C)(C)C)N2C(=O)[C@@H](NC(=O)Cc3ccccc3)[C@H]2SC1	0	-	0	6.31µM	0	0
CC(C)(C)c1ccc(-c2cc(C[C@H]3CNCC[C@H]3CC(=O)N3CCC(n4c(=O)[nH]c5ccccc54)CC3)no2)cc1	32µM	-	-	-	-	-
CCCOc1cccc(C2C(C(=O)c3ccco3)=C(O)C(=O)N2c2nnc(C)s2)c1 (centres undefined)	7.94µM	0	0	0	0	0
CC1=CC(=O)C=CC1=Nc1ccc(N(C)C)cc1	7.94µM	-	-	-	-	0
O=C(NNC1CC(=O)N(c2ccc(Br)cc2)C1=O)c1cccs1 (centres undefined)	?	0	0	0	0	0
O=C1/C(=C/c2ccncc2)Cc2ccccc21	0	-	0	0	0	0
